Assay outcomes: PubChem BioAssay, National Center for Advancing Translational Sciences (NCATS)
HTT-AS promoter: activators of huntingtin-antisense promoter activity. actives 0.24% (n = 48,000). AID 1508624. Potency, µM (series often up to 57.5 µM), for the others: at the highest dose activity change, positive = activation, actives largely listed as activators. HEK293 HTT-AS promoter firefly luciferase reporter, 24 h; response scale: percent change from vehicle, -100% = no light; also: potency is read from the fitted curve at half-maximal effect; nearly all actives have a fitted effect of over 55% in size
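Quantitative HTS used concentration series of up to 57.5 uM final on HEK293 luciferase reporter cells, 24 h at 37 degrees C. Readout was Dual-Glo firefly luminescence.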
DRV1 agonist: GPR32 (DRV1) agonism, beta-arrestin recruitment; actives 2.5% (n = 48,000); O75388; CHO-K1 GPR32 beta-arrestin PathHunter luminescence, 90 min; zero percent set by DMSO-only wells; AID 1346428; activation, % at 76.9 µM;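 active = activation of at least 60% and not above a set upper limit, about 1 call in 100 departs from these limits; inconclusive = activation of 40% to 60%, or above that upper limit; inactive = activation under 40%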; also: 0% is about no effect
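Engineered CHO-K1 line co-expressing GPR32-ProLink and EA-beta-arrestin. Compound treatment lasted 90 min at 37 °C. Luminescence was recorded after 1 h with substrate at ambient temperature, relative to DMSO basal wells.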
GALK inh: GALK (human) enzyme inhibition. Potency, µM (doses to about 57.5 µM), for inactives: at the highest dose activity, negative = inhibition, actives largely listed as inhibitors. AID 1347072. 44,000 tested, under 10 active. recombinant GALK, Kinase-Glo ATP luminescence, 1 h. P51570;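 also: plate controls were full GALK reaction for no effect and reaction lacking GALK for full effect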
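5 nM GALK; 35 uM ATP; 100 uM D-galactose; 20 mM HEPES pH 8.0, 5 mM MgCl2, 60 mM NaCl, 1 mM DTT, 0.01% BSA; 1 h RT; Kinase-Glo Plus luminescence.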
HTT promoter inh: inhibitors of huntingtin promoter activity | HEK293 HTT promoter firefly luciferase reporter, 24 h | actives 0.93% (n = 48,000) | Potency, µM (series often up to 57.5 µM), for inactives: at the top dose activity change, negative = inhibition, hits mostly inhibitors | AID 1508623; also: potency is read from the fitted curve at half-maximal effect; nearly all actives have a fitted effect of over 50% in size
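HEK293 cells carrying firefly luciferase reporters were seeded at 2,500 per well in Opti-MEM and cultured for 24 h. They were then treated with compounds at up to 57.5 uM final for 24 h at 37 degrees C before Dual-Glo luminescence readout.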
B2AR arrestin ag: ADRB2 beta-arrestin recruitment; 44,000 tested, under 10 active; AID 1347077; Potency, µM (top dose mostly 46.1 µM), actives largely listed as activators; HTLA Tango cells, beta-arrestin recruitment, luciferase luminescence, 18 h;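 also: potency is read from the fitted curve at half-maximal effect; 0% = DMSO and full agonism = EC100 isoproterenol or metaproterenol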
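Tango cell line, 1% FBS DMEM; cpd titration up to 46 microM; 18 hr, 37 degrees C, 5% CO2. Luciferin/ATP substrate mix added, 15 min RT, luminescence. %Activity, CRC fitting, curve-class categorization.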
TSG101-PTAP inh: TSG101-PTAP interaction inhibition, HIV-1 budding; 44,000 tested, under 10 active; Fluorescence polarization, FITC-PTAP peptide/Tsg101, 20 min; Potency, µM (series often up to 115 µM), most hits filed as inhibitors; AID 1347069; Q99816; also: potency is read from the fitted curve at half-maximal effect; 0% is about no effect
Target sequence (Q99816 whole entry, looked up): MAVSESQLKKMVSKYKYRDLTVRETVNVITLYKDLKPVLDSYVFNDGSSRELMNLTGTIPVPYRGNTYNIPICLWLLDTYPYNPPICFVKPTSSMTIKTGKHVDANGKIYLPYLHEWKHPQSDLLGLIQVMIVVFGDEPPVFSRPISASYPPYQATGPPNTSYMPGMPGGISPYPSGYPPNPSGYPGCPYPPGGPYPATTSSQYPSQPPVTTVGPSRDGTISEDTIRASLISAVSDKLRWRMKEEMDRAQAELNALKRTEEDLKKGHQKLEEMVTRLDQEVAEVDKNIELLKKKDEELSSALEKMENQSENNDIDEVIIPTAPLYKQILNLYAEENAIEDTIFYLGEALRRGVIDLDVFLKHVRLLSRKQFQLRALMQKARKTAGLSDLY
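Fluorescence polarization: Tsg101 binding domain (10 uM final) in 10 mM HEPES pH 7.5, 0.15 M NaCl, 0.01% Tween 20, 3 mM EDTA, 0.1 mM TCEP; compounds pinned; FITC-PTAP peptide 50 nM final; 20 min, r.t.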
Starred values were filed as active, the others as inactive; i = inactive; ? = inconclusive; nt = no result given; [ ] = remark or other dose. In the library only some 3.7% were active in any assay of this set; here they are far more common. Unless noted, calls follow the shape of the dose curve; as a rule, active = well fitted curve in the direction sought with a large enough effect; inconclusive = small, poorly fitted or top-dose-only effect, or another doubt; inactive = no such curve, though single readings can be large; an effect the other way counts as inactive or inconclusive.

SMILES | HTT-AS promoter | DRV1 agonist | GALK inh | HTT promoter inh | B2AR arrestin ag | TSG101-PTAP inh
CC(C)OCCCNc1ncnc2sc3c(c12)CCCC3 | -39% | 104* | 7% | ? | i | i
COc1ccccc1[C@H](c1cccc2ccccc12)[C@@](C)(C#N)C(=O)N1CCC(c2cccc(C(F)(F)F)c2)CC1 | -11% | nt | nt | -4% | nt | nt
Cc1ccccc1Cn1nc(C)c(NC(=O)c2cc(CC(C)C)on2)c1C | nt | 64* | 4% | nt | i | i
OCCN(CCO)c1ncnc2c1cnn2-c1ccc(F)cc1 | 7.9µM* | 9 | 0% | 44% | i | i
CC[C@@]1([C@@H]2O[C@@H]([C@H]3O[C@@](O)(CO)[C@H](C)C[C@H]3C)C[C@H]2C)CC[C@H]([C@]2(C)CC[C@]3(C[C@H](O)[C@@H](C)[C@@H]([C@@H](C)[C@@H](OC)[C@H](C)C(=O)O)O3)O2)O1 | -37%[25.1 µM] | nt | nt | ? | nt | nt
CNC(=O)[C@H](CC1=CN=C2C=CCC=C12)NC(=O)[C@@H](CC(=O)NO)CC(C)C | -21% | nt | nt | ? | nt | nt
O=C1N(Cc2ccccc2Cl)c2ccccc2C1(O)c1c[nH]c2ccccc12 (stereo not drawn) | -39% | 84* | -2% | ? | i | i
CN(Cc1cc(Br)cc(Br)c1N)C1CCCCC1 | 2% | 95* | nt | 1% | nt | nt
Cc1cc(C)c(NC(=O)Nc2ccc3snnc3c2)c(C)c1 | -34% | 63* | -1% | ? | i | i
COc1ccc(CNC(=O)Cn2c(=O)oc3cc(S(=O)(=O)N4CCCCCC4)ccc32)cc1 | -25% | 61* | 2% | ? | i | i
CCOc1ccc(NC(=O)N2CCN(Cc3cc(=O)n4nc(-c5ccc(OC)cc5)sc4n3)CC2)cc1 | -9% | -3 | 0% | -23% | i | i
Fc1cccc(NCc2cccn2-c2nnc(N3CCOCC3)s2)c1 | 2% | 66* | -4% | -1% | i | i
COCCNC(=O)C1CCN(C(=O)c2cc3sccc3n2Cc2ccc(Cl)cc2)CC1 | -51% | 5 | 3% | ? | i | i
CC(C)c1ccc(NC(=O)CCNS(=O)(=O)c2ccc3c(c2)CCCC(=O)N3)cc1 | -23% | 3 | 5% | -24% | i | i
CCCCN(CCCC)CC(O)Cn1cc(/C=C/C(=O)c2ccccc2)c2ccccc21 (stereo not drawn) | -38% | 88* | 7% | -27% | i | i
Cc1ccc(Cl)cc1-n1ncc2c(NCCC3=CCCCC3)ncnc21 | 19% | 49 | 0% | -33% | i | i
CCOC(=O)c1ccc(NC(=O)CN2C(=O)C(C)(C)c3ccccc32)cc1 | -34% | 109* | 1% | ? | i | i
CCCCCN(CCC12CC3CC(CC(C3)C1)C2)C(=O)NCCCc1ccncc1 | -6% | nt | nt | -5% | nt | nt
CC(C)CNc1ncnc2onc(-c3ccc(Cl)cc3)c12 | -14% | 90* | 9% | -17% | i | i
CCOc1ccccc1NC(=O)c1c(NCc2sccc2C)sc2c1CCCCC2 | -17% | -14 | 1% | -12% | i | i
Nc1nc(F)nc2c1ncn2[C@@H]1O[C@H](COP(=O)(O)O)[C@@H](O)[C@H]1O | 6% | nt | nt | 27% | nt | nt
COc1ccc(Nc2nc3ccccc3nc2NS(=O)(=O)c2ccc(Cl)cc2)cc1OC | -42% | 118* | 0% | ? | i | i
Cc1ccc(-n2ncc3c(N4CCCCCC4)ncnc32)cc1Cl | -80% | 14 | -6% | 0.35µM* | i | i
Cc1cnc(-c2cnc(NCCNc3ccc(C#N)cn3)nc2-c2ccc(Cl)cc2Cl)[nH]1 | -21% | nt | nt | -22% | nt | nt
Cc1ccccc1-c1noc(-c2ccc(N3CCN(C)CC3)c([N+](=O)[O-])c2)n1 | -70% | -9 | -18% | 2.2µM* | i | i
CC=C1NC(=O)[C@H]2CSSCCC=C[C@H](CC(=O)N[C@H](C(C)C)C(=O)N2)OC(=O)[C@H](C(C)C)NC1=O | ? | nt | nt | 20% | nt | nt
